pAkt inh – Akt phosphorylation inhibition. Neuro2A IGF-stimulated pAkt S473 HTRF, 20 min; stronger effect = lower value. activity change, % for hits at 50 µM. 360,000 compounds, 0.32% hits; in the data active means activity change below about -80%; inconclusive means mostly about -51% to -80%; further: on the % scale 0 is the no-effect control and ±100 the full control effect
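Single-point screen (50 µM final compound) in Neuro2A cells stimulated 20 min with 6 nM IGF at 37 deg C. After lysis, Ser473-phosphorylated Akt read by HTRF (ex 330 nm, em 615/665 nm) as the 665/615 ratio.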
FUS suppressor – suppressors of FUS proteinopathy in yeast. S. cerevisiae FUS-expressing, growth rescue, OD600, 24 h. Potency, µM (highest dose often 76.6 µM), actives largely listed as activators. 390,000 compounds, 0.24% hits. AID 1347120;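 further: potency means the concentration at half of the fitted maximal effect; plate controls were DMSO vehicle for no effect and reference control for full effect; nearly all actives have a fitted effect of over 55% in size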
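Compound concentration series was pinned onto galactose-induced FUS-expressing yeast seeded at OD 0.005. Plates sat 24hr at 30C; absorbance at 600 nm gave growth. DMSO served as background control.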
aSyn yeast inh – rescues yeast growth from alpha-synuclein toxicity; Yeast expressing alpha-synuclein, growth rescue, BacTiter-Glo, 24 h; Potency, µM (top dose mostly 46.1 µM), for the others: top-dose growth rescue (activation), actives largely listed as activators; 370,000 compounds, 0.14% hits; further: potency means the concentration at half of the fitted maximal effect; % of control where 0% means no effect; nearly all actives have a fitted effect of over 65% in size
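Rescue of yeast growth: cells expressing toxic alpha-synuclein, induced in galactose at OD600 0.02, incubated with compound 24 h at 30 C. ATP luminescence quantified growth; inhibitors of toxicity appear as activators.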
TDP43 rescue – inhibitors of TDP-43 toxicity in yeast; TDP-43 expressing yeast growth rescue, BacTiter-Glo, 24 h; Potency, µM (doses to about 46.1 µM), for inactives: at the highest dose growth rescue (activation), hits mostly activators; 410,000 compounds, 1.8% hits; AID 652104; further: potency means the concentration at half of the fitted maximal effect; % of control where 0% means no effect; nearly all actives have a fitted effect of over 50% in size
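In this qHTS, compounds that restore growth of yeast expressing TDP-43 appear as activators. Cells (OD600=0.02, galactose medium, raffinose-pregrown) are incubated with compound 24 hr at 30 deg C and growth is quantified by BacTiter-Glo.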
Abeta rescue – compounds reversing amyloid beta toxicity in yeast; yeast expressing A-beta42, growth rescue, OD600, 48 h; response scale: 0% DMSO, 100% iron-clioquinol control; Potency, µM (highest dose often 46.1 µM), usual class: activators; 410,000 compounds, 0.063% hits; AID 1347071; further: potency means the concentration at half of the fitted maximal effect; nearly all actives have a fitted effect of over 55% in size
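Yeast A-beta toxicity model in growth medium with pinned compounds, 48 h at 30 C; growth read as absorbance at 600 nm. Normalized to FeCl3/clioquinol equimolar mix (positive) and DMSO (negative).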
* marks the source's active call; other numbers are inactive results; i = inactive; ? = inconclusive; . = no result shown; ! = not confirmed by another sample; [ ] = dose if it differs, or a comment. In the library only some 2.3% were active in any assay of this set; here they are far more common. Unless noted, the call rests on the fitted dose curve; in most records, active means well fitted curve in the direction sought with a large enough effect; inconclusive means small, poorly fitted or top-dose-only effect, or another doubt; inactive means no such curve, though single readings can be large; an effect the other way counts as inactive or inconclusive.

SMILES	pAkt inh	FUS suppressor	aSyn yeast inh	TDP43 rescue	Abeta rescue
Cc1c(CCNC(=O)c2ccc(Br)o2)sc2nc(-c3ccc(F)cc3)nn12	.	i	.	11%	i
CCOc1cc2sc(N3CCC(C(=O)Nc4ccc(C)cc4C)CC3)nc2cc1Br	.	i	.	?	i
Cc1ccc2c(c1)N(C(=O)NCc1ccccc1)CCO2	.	i	.	18µM*	i
COC(=O)c1ccc(Nc2cc(C)nc(-c3ccccc3O)n2)cc1	-86%*	i	0%	13%	i
Cc1ccc(C)c(NS(=O)(=O)c2ccc(-c3coc(C)n3)cc2)c1	i	i	4%	13µM*	i
COc1ccc(S(=O)(=O)NCCc2sc3nc(-c4ccc(C)cc4)nn3c2C)cc1C	.	i	.	?	i
COc1ccc(NC(=O)NC(C)c2c(-n3cccc3)sc3c2CCN(C)C3)c(OC)c1 (centres undefined)	.	i	.	11%	i
COc1ccc(N2CCN(C(=O)c3cn(C4CCCC4)c(=O)c4c3c3ccccc3n4C)CC2)cc1	i	?	14%	20µM*	i
COC(=O)c1cnn2c3c(c(C)nc12)CCCC3	i	i	0%	-17%	i
CC(Cc1cccs1)NC(=S)Nc1ccc(F)cc1 (centres undefined)	i	i	0%	-18%[0.397 µM]	13µM*
COc1ccc2nc(N(Cc3cccnc3)C(=O)c3ccco3)sc2c1	.	i	.	?	i
Cc1c(/C=C/C(=O)c2ccccc2)cnn1C	i	i	3%	21%	i
CCCCCCC[n+]1c(/C=C/c2ccc(N(C)C)cc2)sc2ccccc21	.	.	-89%	.	.
CC(C)CNc1ncnc2onc(-c3ccc(Cl)cc3)c12	.	i	.	11µM*	i
Cc1cc(C(F)(F)F)n(-c2nc(C(=O)Nc3cccnc3)cs2)n1	i	i	9%	22µM*	i
COc1ccc([C@H]2CC(=O)C=C(c3cc(C)ccc3OC)C2)cc1	i	i	8%	?	i
CN(C)c1ccc(/C=C/c2ncnc3ccccc23)cc1	.	.	11%	.	.
COc1ccc(S(=O)(=O)N2CC(C(=O)O)Oc3ccc(CC(=O)O)cc32)cc1 (centres undefined)	-123%*	i	2%	1%	i
CCOc1ccc(-c2csc(-c3nc(-c4ccc(Br)s4)cs3)n2)cc1	.	i	.	20%	i
CCOC(=O)c1cn2nc(SCc3ccccc3)nc2nc1C	i	i	1%	16µM*	i
Cc1ccc(S(=O)(=O)N2CCSC2)cc1C	i	0.89µM*	1%	-11%	i
CCOC(=O)C1C(=O)C=C(c2ccc([N+](=O)[O-])cc2)CC1c1ccccc1 (centres undefined)	i	i	9%	20µM*	i
COc1cc(C=C(C#N)c2ccc([N+](=O)[O-])cc2)ccc1O	i	i	-15%	4µM*	i
CCSc1ncc(Cl)c(C(=O)N2CCN(c3ccccc3OC)CC2)n1	.	i	.	35µM*	i
Cc1ccc(NC(=O)CCC(=O)N2CCSc3ccccc32)cc1	.	i	.	19%	i
SMILES	pAkt inh	FUS suppressor	aSyn yeast inh	TDP43 rescue	Abeta rescue
Cc1ccc(-c2cnc(C3CC3)o2)cc1S(=O)(=O)Nc1ccc(F)cc1Cl	.	i	.	-10%	i
CCOC(=O)c1nnn(-c2nonc2N)c1CSc1ccc(C)cc1	i	i	15%	22µM*	i
Cc1cc(Cl)ccc1OCC(=O)Nc1ccccc1CO	i	i	1%	13%	i
CC(C)NC(=O)C12CC3CC(C1)CC(C(=O)NC(C)C)(C3)C2	i	i	-5%	5%	i
CCc1ccc(CNC(=O)c2sc3ncccc3c2-n2c(C)ccc2C)cc1	.	i	.	-72%	i
CCc1nnc(SCC(=O)N(C)c2ccccc2)c2cc3sccc3n12	.	i	.	?	i
Cc1cccc(N(C)C(=O)C(Cc2ccccc2)NS(=O)(=O)c2cccc3nsnc23)c1 (centres undefined)	.	i	.	12%	i
O=C(Nc1ccc(NC(=O)c2ccc(Br)cc2)c(Cl)c1)c1ccc(Br)cc1	.	i	.	29%	i
O=C(Nc1cccc(Cl)c1)c1ccc2ncsc2c1	i	i	-14%	-18%	i
CC(=O)C1=C(C)NC(SCC(=O)c2cc(Cl)ccc2Cl)=C(C#N)C1c1ccco1 (centres undefined)	.	25µM*	-8%	-29%	i
CN(C(=O)CSc1ncnc2sccc12)C1CCCCC1	i	.	1%	?	i
CC(C)(C)OC(=O)NCCCCCc1nnc(SCc2cccc(F)c2)o1	i	i	3%	25µM*	i
O=C(Nc1ccc(Cl)cc1Cl)Nn1cnnc1	i	i	-1%	1%	i
O=c1cc(CSc2ccc(Cl)cc2)nc(-c2ccccc2)[nH]1	i	i	-4%	-12%	i
Cn1cnnc1SC/C(O)=C(\C#N)c1nc2ccccc2[nH]1	i	i	8%	2%	i
O=c1oc(-c2ccc(O)c(O)c2)cc2cccc(O)c12	i	i	14%	30%	i
O=C(N/N=C/c1cccnc1)c1ccc([N+](=O)[O-])cc1Cl	-83%*	i	-1%	0%	i
Cc1ccc(OCc2cc(C(=O)N3CCC(C(O)C(C)C)CC3)no2)cc1C (centres undefined)	i	?	12%	16µM*	i
COc1cccc(C(=O)NCCSc2c(C)[nH]c3ccccc23)c1OC	i	i	?	?	i
Cc1c(C(=O)Nc2nc(-c3ccc(F)cc3)ns2)oc2ccc(Cl)cc12	.	i	.	13%	i
CC1CCN(c2nn3c(=O)c(C(=O)NCc4ccc(Cl)cc4)cnc3s2)CC1	.	i	.	8%	i
Cc1ccc(C)c(NS(=O)(=O)c2ccc(-c3cnc(C4CC4)o3)cc2)c1	i	?	?	32µM*	.
COc1cccc(NC(=O)CN(C)C(=O)c2cccc(S(=O)(=O)N3c4ccccc4CC3C)c2)c1 (centres undefined)	i	22µM*	4%	20%	i
O=C(CSC1=NNC(c2ccccn2)S1)Nc1ccc(C(F)(F)F)cc1 (centres undefined)	i	i	7.9µM*	15%	?
O=S(=O)(Nc1ccccc1)c1ccc(-c2cnc(C3CC3)o2)cc1	.	i	-15%	35µM*	i

From PubChem
